Results filed as inconclusive are left out. The source made the active and inactive calls. Calls follow the shape of the dose curve; as a rule, active = well fitted curve in the direction sought with a large enough effect in the repeat runs; inconclusive = weak or mixed curves; inactive = no such curve, though single readings can be large; an effect the other way counts as inactive or inconclusive.
Columns and labels:
[1] = qHTS RealTime-Glo MT Cell Viability Assay in HEK293 cells - 16 hour (AID 1224872); also: top concentration of the series differs between compounds; nearly all actives have a fitted effect of over 50% in size
How it was run: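 HEK293 cells seeded with NanoLuc/prosubstrate reagent, rested 5 h at 37 C, then dosed and kept at 37 C up to 40 h. Nonlytic real-time luminescence from viable cells read at 0, 8, 16, 24, 32 and 40 h.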

[2] = qHTS RealTime-Glo MT Cell Viability Assay in HepG2 cells - 8 hour (AID 1224873); also: nearly all actives have a fitted effect of over 55% in size
How it was run: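 HepG2 cells (600/well) mixed with RealTime-Glo MT reagent, settled 5 h at 37 C/5% CO2 before compound addition. Nonlytic NanoLuc luminescence from viable-cell prosubstrate reduction read repeatedly during 40 h treatment at 37 C.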

[3] = qHTS RealTime-Glo MT Cell Viability Assay in HEK293 cells - 40 hour (AID 1224874); details: RealTime-Glo luminescence; max response: active compounds read low; also: nearly all actives have a fitted effect of over 50% in size
How it was run: (§1)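 Luminescence readout at each listed time point; HEK293, 600 cells/well, RealTime-Glo MT reagent added with cells; compounds pinned (23 nL in DMSO) after 5 h at 37 C; continuous culture at 37 C.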

[4] = A CellTox Green Cytotoxicity Assay to monitor cytotoxicity in HEK293 cells - 24 hour (AID 1224875); also: series mostly up to about 77 µM; nearly all actives have a fitted effect of over 45% in size
How it was run: (§2)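 Read-out: fluorescence of a cell-impermeant cyanine dye staining DNA of dead cells, proportional to cytotoxicity. HEK293, 600 cells/well with reagent, compound (23 nL DMSO) added after 5 h; reads at 0, 8, 16, 24, 32, 40 h.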

[5] = A CellTox Green Cytotoxicity Assay to monitor cytotoxicity in HepG2 cells - 16 hour (AID 1224876); also: nearly all actives have a fitted effect of over 45% in size
How it was run: (§3)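 HepG2, 600 cells/well premixed w/ CellTox Green; 5 h settle, 37 C/5% CO2; pintool cpd add (DMSO); 37 C, 40 h; fluorescence read at 0, 8, 16, 24, 32, 40 h.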

[6] = qHTS RealTime-Glo MT Cell Viability Assay in HepG2 cells - 32 hour (AID 1224877); also: nearly all actives have a fitted effect of over 55% in size
How it was run: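 HepG2 cells (600/well) were dispensed with RealTime-Glo reagents, incubated 5 h at 37 °C, then treated with compounds in DMSO for up to 40 h. Nonlytic NanoLuc luminescence reflecting viable cells was read at each stated time point.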

[7] = A CellTox Green Cytotoxicity Assay to monitor cytotoxicity in HepG2 cells - 40 hour (AID 1224879); also: nearly all actives have a fitted effect of over 40% in size
How it was run: as §3

[8] = qHTS RealTime-Glo MT Cell Viability Assay in HEK293 cells - 0 hour (AID 1224880); also: top concentration of the series differs between compounds; nearly all actives have a fitted effect of over 45% in size
How it was run: as §1

[9] = A CellTox Green Cytotoxicity Assay to monitor cytotoxicity in HEK293 cells - 32 hour (AID 1224881); also: nearly all actives have a fitted effect of over 40% in size
How it was run: as §2

[10] = A CellTox Green Cytotoxicity Assay to monitor cytotoxicity in HepG2 cells - 24 hour (AID 1224878); also: nearly all actives have a fitted effect of over 45% in size
How it was run: as §3
% is scaled to controls: 0 for no effect and ±100 for the full control effect.

CC(=O)Oc1cccc(C)c1
inactive: Potency [1] | outcome [2] | max response [3] 2.59% | outcome [4] | outcome [5] | Potency [6] | Potency [7] | Potency [8] | outcome [9]

CCOC(=O)OC(C)OC1=C(C(=O)Nc2ccccn2)N(C)S(=O)(=O)c2ccccc21 (configuration not stated)
inactive: Potency [1] | outcome [2] | max response [3] 1.81% | outcome [4] | outcome [5] | outcome [10] | Potency [7] | Potency [8] | outcome [9]

OCCCCCO
inactive: Potency [1] | outcome [2] | max response [3] 4.41% | outcome [4] | outcome [5] | Potency [6] | Potency [7] | Potency [8] | outcome [9]

NC(=O)N[C@@H](CCC(=O)O)C(=O)O
inactive: Potency [1] | outcome [2] | max response [3] 5.25% | outcome [4] | outcome [5] | Potency [6] | Potency [7] | Potency [8] | outcome [9]

CCC(C(=O)NC(=O)NC(C)=O)c1ccccc1 (configuration not stated)
inactive: Potency [1] | outcome [2] | max response [3] -7.54% | outcome [4] | outcome [5] | outcome [10] | Potency [7] | Potency [8] | outcome [9]

CC12CCC(C(=O)C1=O)C2(C)C (configuration not stated)
inactive: Potency [1] | outcome [2] | max response [3] -1.01% | outcome [4] | outcome [5] | outcome [10] | Potency [7] | Potency [8] | outcome [9]

O=S(=O)(O)c1cccc(S(=O)(=O)O)c1
inactive: Potency [1] | outcome [2] | max response [3] 15.6% | outcome [4] | outcome [5] | outcome [10] | Potency [7] | Potency [8] | outcome [9]

NC(CCC(=O)O)C(=O)O (configuration not stated)
inactive: Potency [1] | outcome [2] | max response [3] 16.4% | outcome [4] | outcome [5] | outcome [10] | Potency [7] | Potency [8] | outcome [9]

[O-][n+]1cccc(CO)c1
inactive: Potency [1] | outcome [2] | max response [3] 8.89% | outcome [4] | outcome [5] | outcome [10] | Potency [7] | Potency [8] | outcome [9]

C=C[Si](OC(C)=O)(OC(C)=O)OC(C)=O
inactive: Potency [1] | outcome [2] | max response [3] 4.65% | outcome [4] | outcome [5] | outcome [10] | Potency [7] | Potency [8] | outcome [9]

CC(C)(C)C(=O)c1ccccc1
inactive: Potency [1] | outcome [2] | max response [3] 0.84% | outcome [4] | outcome [5] | outcome [10] | Potency [8]

Reference: PubChem BioAssay (Tox21)
